The list shows a part of the results. Results filed as inconclusive are left out. The source made the active and inactive calls. The call rests on the fitted dose curve; in most records, active means well fitted inhibition curve with a large enough effect; inconclusive means small, poorly fitted or top-dose-only effect; inactive means no such curve, though single readings can be large or run the other way.

The nature of this assay: qHTS of pediatric cancer cell lines to identify multiple opportunities for drug repurposing: Orthogonal 3D viability screen for TC32 cells. The settings on record: TC32 3D spheroid viability, PI/Hoechst imaging, 72 h; series mostly up to 30.7 µM. An excerpt:
Drug repurposing or repositioning has been offered as a strategy for drug development in oncology programs. This approach has special potential for childhood cancers and other rare or orphan diseases, where the expected return on new drug development has been a disincentive to pharmaceuticals. […] In this project we exploit the poly-pharmacology of drugs to discover new indications via phenotypic screening of a panel of 19 well-characterized cell lines derived from solid tumors seen in children and adolescents. The goal is to identify approved drugs with previously unrecognized anticancer properties that has the potential to reveal new mechanisms and biological processes involved in carcinogenesis or drug resistance. We employed a titration-based paradigm (quantitative high-throughput screening or qHTS), where all compounds were tested at multiple concentrations for their effect on cell viability. Concentration-response curves (CRCs) were derived directly from the primary screen, and both potency and efficacy values were used to identify compounds with robust bioactivity profiles. […] These two assays will be used to validate active compounds and assess the correlation of compound's potency in 2D vs 3D cultures on selected cell lines. Assay Submitter: Nathalia J. Martinez, National Center for Advancing Translational Sciences, National Institutes of Health, Rockville, MD, USA; email: natalia.martinez@nih.gov Shen, M et al. Quantitative high-throughput phenotypic screening of pediatric cancer cell lines identifies multiple opportunities for drug repurposing. Oncotarget 2017 Dec 19;9(4):4758-4772. PMID 29435139.
The cells were obtained from University of North Carolina (UNC), Pediatric Preclinical Testing Program (PPT), and Coriell Institute (CI). qHTS viability in 3D culture: Cells were assayed in phenol red-free growth media at a density of 1,000 cells/well, with the exception of Daoy, and SH-N-SH which were assayed at 1,500 cells/ well. Thirty muL of cells were dispensed into 384-well, ULA, round bottom plates (Corning) using a Multidrop dispenser. Plates were spun down at 1,000 rpm for 1 min and incubated at 37 degrees C, 5% CO2, under a humidified atmosphere for either 24 (Daoy) or 48 hours (all other cell lines) to allow spheroid formation. Ninety-two nanoliter of compounds and controls (neutral control DMSO or positive control bortezomib at final concentrations of 0.5 µM) were subsequently transferred via GNF Pintool. Plates were sealed using a breathable seal (Diversified Biotech, Dedham, MA) and incubated for 72 hours at 37 degrees C. Spheroid viability was first determined by high-content imaging using Hoechst 33342 and Propidium Iodide (PI, ThermoFisher Scientific), followed by addition of CellTiter-Glo 3D (Promega). Specifically, 3 µL/well of PBS containing a 1:500 dilution of both dyes was dispensed using Multidrop. Dyes were incubated for 1 hour before imaging using the Celigo Image Cytometer. Then, 20 µl of CellTiter-Glo 3D were added per well. Plates were incubated for 30 min at RT on a VWR microplate shaker (300 rpm) and analyzed for luminescence intensity using a ViewLux High-throughput CCD imager equipped with clear filters. Image analysis was done using the Celigo Tumorsphere 1+2+3 application software as previously described. […] The data were exported to Excel, and the average fluorescent intensities were used to calculate the ratio of PI over Hoechst, which was used to quantify viability. […]
(In general: Quantitative high-throughput screening tests each substance at several concentrations.)
Consider `CC[C@]1(O)C[C@@H]2CN(CCc3c([nH]c4ccccc34)[C@@](C(=O)OC)(c3cc4c(cc3OC)N(C)[C@H]3[C@@](O)(C(=O)OC)[C@H](OC(C)=O)[C@]5(CC)C=CCN6CC[C@]43[C@@H]65)C2)C1`, for which the Potency was 32.3 nM (active). In the case of `CC(NCc1ccc2c(c1)nc(NC(=O)c1ccc(-c3cn[nH]c3)s1)n2CC(C)(C)O)C(C)(C)C` (stereo not given) it was 1620 nM (active); in that of `C=C1C(=CC=C2CCC[C@]3(C)[C@@H]([C@H](C)C=C[C@H](C)C(C)C)CC[C@@H]23)C[C@@H](O)C[C@@H]1O`, “inactive”. The result for `CC[C@H]1CN2CCc3cc(OC)c(OC)cc3[C@@H]2C[C@@H]1C[C@H]1NCCc2cc(OC)c(OC)cc21` reads 323 nM (active); that for `COC(=O)Nc1nc2ccc(Sc3ccccc3)cc2[nH]1`, 810 nM (active).

Source of the values: PubChem BioAssay AID1347139 (National Center for Advancing Translational Sciences (NCATS), 2019).
